Holding throughout (assay): DAPPL (digital affinity profiling via proximity ligation, sequencing); 10 mM Tris-HCl pH 7.5, 50 mM NaCl, 1 mM DTT, 4% glycerol, room temperature, 30 min; GST-TFs on glutathione beads, 16-mer random dsDNA library, 0.1% formaldehyde crosslink after washing; high values mean tight binding
One assay deals with HSF1 (Homo sapiens, UniProt Q00613 1-529). The note with it: protein: recombinant; tags: N-terminal GST; chain copies: 3; dsDNA, one strand shown. A digest of the protocol: (§1)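 Each value of binding signal is a hexamer's read frequency for a factor divided by the same hexamer's frequency in the tag-only sample. Barcoded, bead-captured GST fusions of human transcription factors made in yeast were pooled with that sample and incubated with 200 nmole of a random double-stranded 16-mer DNA library in Tris/NaCl/DTT/glycerol buffer at room temperature for 30 min. Washing, 0.1% formaldehyde crosslinking, proximity ligation, PCR and Illumina NextSeq500 sequencing followed.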
HSF1, sequence (Q00613 whole entry, the tested form may be a part): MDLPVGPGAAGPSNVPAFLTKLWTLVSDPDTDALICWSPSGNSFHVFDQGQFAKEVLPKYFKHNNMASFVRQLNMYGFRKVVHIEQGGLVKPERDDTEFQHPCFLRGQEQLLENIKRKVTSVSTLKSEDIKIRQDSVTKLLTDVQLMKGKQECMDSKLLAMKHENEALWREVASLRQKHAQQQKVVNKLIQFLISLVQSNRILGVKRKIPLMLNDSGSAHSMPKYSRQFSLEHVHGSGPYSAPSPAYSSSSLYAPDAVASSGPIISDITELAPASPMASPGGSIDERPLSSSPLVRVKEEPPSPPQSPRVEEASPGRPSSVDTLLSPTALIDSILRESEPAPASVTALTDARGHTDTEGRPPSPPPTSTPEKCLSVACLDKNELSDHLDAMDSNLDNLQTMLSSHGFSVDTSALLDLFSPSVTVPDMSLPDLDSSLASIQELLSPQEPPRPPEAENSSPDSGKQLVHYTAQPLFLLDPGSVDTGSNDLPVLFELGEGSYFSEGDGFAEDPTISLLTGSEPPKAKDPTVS

A further assay deals with T1, ELK1 (Homo sapiens, UniProt P19419 1-428).
T1 sequence: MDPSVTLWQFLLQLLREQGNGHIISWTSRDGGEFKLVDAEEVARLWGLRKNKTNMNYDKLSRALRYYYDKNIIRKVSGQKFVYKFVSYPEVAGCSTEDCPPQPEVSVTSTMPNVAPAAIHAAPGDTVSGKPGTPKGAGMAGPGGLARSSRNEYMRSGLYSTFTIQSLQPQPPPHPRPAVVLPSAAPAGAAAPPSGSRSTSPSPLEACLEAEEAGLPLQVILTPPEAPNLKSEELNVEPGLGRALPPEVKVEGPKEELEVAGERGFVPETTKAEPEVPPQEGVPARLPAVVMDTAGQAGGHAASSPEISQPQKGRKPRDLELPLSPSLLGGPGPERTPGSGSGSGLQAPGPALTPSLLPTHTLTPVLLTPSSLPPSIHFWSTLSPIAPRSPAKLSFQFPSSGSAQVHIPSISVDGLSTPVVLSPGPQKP
As to conditions: protein: recombinant; tags: N-terminal GST; dsDNA, one strand shown. A digest of the protocol: as §1

The target of a further assay is T2, GABPA (Homo sapiens, UniProt Q06546 1-454).
T2 sequence: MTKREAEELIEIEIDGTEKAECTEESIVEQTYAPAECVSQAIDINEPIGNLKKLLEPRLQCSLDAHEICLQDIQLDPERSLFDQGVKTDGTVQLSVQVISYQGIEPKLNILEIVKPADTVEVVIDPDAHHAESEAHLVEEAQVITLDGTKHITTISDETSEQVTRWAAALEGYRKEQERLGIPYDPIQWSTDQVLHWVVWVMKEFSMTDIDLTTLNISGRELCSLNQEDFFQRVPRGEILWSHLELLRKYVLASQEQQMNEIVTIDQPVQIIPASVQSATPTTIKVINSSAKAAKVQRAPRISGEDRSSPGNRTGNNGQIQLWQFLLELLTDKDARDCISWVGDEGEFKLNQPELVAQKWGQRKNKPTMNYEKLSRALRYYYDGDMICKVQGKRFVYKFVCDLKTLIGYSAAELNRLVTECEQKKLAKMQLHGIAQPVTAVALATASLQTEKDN
As to conditions: protein: recombinant; tags: N-terminal GST; dsDNA, one strand shown. A digest of the protocol: as §1

For another assay, the target named is ELF1 (Homo sapiens, UniProt P32519 1-619). The note with it: protein: recombinant; tags: N-terminal GST; dsDNA, one strand shown. A digest of the protocol: as §1
ELF1, sequence (P32519 whole entry): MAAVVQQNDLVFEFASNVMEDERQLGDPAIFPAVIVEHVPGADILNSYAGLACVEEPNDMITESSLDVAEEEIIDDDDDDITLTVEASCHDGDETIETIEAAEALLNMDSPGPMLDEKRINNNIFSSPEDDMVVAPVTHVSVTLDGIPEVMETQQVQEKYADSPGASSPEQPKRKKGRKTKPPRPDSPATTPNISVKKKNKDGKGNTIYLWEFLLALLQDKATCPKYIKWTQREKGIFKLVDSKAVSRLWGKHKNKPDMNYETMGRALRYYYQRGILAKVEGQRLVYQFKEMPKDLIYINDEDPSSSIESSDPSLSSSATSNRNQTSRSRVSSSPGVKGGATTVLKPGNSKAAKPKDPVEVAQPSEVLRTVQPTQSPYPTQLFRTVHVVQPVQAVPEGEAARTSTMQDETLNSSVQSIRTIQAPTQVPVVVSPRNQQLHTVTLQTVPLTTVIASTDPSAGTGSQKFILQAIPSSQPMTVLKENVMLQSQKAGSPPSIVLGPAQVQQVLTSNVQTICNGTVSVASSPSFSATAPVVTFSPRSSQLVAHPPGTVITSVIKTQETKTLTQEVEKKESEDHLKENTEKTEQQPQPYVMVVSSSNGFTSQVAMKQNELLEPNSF
A further assay addresses T3, EHF (Homo sapiens, UniProt Q9NZC4 1-300).
T3 sequence: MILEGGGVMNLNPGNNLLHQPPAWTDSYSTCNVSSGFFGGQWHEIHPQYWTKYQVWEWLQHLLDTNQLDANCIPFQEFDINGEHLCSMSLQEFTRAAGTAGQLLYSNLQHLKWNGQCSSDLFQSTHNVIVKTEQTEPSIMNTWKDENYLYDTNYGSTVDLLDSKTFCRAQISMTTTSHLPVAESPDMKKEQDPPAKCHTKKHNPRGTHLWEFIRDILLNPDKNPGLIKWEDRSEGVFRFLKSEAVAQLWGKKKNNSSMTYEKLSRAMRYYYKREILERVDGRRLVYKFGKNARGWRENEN
As to conditions: protein: recombinant; tags: N-terminal GST; dsDNA, one strand shown. A digest of the protocol: as §1

The target of a further assay is SPI1 (Homo sapiens, UniProt P17947 1-270). The note with it: protein: recombinant; tags: N-terminal GST; dsDNA, one strand shown. A digest of the protocol:
as §1

Another assay deals with SPIB (Homo sapiens, UniProt Q01892 1-262). The note with it: protein: recombinant; tags: N-terminal GST; dsDNA, one strand shown. The essentials: as §1
SPIB, sequence (Q01892 whole entry): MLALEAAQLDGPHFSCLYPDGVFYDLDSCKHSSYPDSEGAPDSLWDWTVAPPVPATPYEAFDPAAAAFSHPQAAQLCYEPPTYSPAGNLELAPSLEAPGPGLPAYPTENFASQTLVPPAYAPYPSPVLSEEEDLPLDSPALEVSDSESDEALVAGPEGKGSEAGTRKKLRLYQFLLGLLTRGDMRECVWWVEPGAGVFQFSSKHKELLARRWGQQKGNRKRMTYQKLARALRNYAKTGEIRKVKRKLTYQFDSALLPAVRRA
A further assay deals with T4, ELK3 (Homo sapiens, UniProt P41970 1-407).
T4 sequence: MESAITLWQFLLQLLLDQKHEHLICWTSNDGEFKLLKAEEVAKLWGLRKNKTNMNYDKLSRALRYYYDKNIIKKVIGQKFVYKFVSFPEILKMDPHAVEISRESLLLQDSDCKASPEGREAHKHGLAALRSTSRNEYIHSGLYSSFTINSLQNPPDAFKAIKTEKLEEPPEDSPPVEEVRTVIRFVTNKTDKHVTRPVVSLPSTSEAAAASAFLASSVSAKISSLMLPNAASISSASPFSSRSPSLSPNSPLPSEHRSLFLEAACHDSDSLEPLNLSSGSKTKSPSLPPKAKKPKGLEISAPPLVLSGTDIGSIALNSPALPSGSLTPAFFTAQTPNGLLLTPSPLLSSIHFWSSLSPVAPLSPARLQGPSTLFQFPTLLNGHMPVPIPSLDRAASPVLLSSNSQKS
As to conditions: protein: recombinant; tags: N-terminal GST; dsDNA, one strand shown. The essentials:
as §1

In a further assay the target is T5, SPIC (Homo sapiens, UniProt Q8N5J4 1-248).
T5 sequence: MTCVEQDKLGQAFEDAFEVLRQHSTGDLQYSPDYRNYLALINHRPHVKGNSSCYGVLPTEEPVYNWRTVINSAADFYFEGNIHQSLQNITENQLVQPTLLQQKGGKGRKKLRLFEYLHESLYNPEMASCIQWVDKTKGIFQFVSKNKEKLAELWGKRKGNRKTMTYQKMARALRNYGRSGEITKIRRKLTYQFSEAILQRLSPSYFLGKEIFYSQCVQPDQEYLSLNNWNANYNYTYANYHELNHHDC
The note with it: protein: recombinant; tags: N-terminal GST; dsDNA, one strand shown. A digest of the protocol:
as §1

In a further assay the target is ELF4 (Homo sapiens, UniProt Q99607 1-663). The note with it: protein: recombinant; tags: N-terminal GST; dsDNA, one strand shown. The essentials:
as §1

The next assay deals with T6, ELK4 (Homo sapiens, UniProt P28324-2 1-405).
T6 sequence: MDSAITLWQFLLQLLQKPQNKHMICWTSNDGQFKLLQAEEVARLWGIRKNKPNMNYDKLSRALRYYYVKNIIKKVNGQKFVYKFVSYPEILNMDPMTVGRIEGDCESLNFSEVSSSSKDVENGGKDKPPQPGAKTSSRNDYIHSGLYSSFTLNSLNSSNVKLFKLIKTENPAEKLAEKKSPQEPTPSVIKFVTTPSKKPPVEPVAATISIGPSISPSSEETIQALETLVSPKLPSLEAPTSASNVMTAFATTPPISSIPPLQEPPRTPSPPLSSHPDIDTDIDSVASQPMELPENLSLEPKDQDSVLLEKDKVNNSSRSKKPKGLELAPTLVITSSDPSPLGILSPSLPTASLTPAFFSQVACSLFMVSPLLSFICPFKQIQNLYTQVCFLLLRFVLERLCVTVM
As to conditions: protein: recombinant; tags: N-terminal GST; dsDNA, one strand shown. A digest of the protocol:
as §1

Another assay deals with T7, ETV2 (Homo sapiens, UniProt O00321 1-342).
T7 sequence: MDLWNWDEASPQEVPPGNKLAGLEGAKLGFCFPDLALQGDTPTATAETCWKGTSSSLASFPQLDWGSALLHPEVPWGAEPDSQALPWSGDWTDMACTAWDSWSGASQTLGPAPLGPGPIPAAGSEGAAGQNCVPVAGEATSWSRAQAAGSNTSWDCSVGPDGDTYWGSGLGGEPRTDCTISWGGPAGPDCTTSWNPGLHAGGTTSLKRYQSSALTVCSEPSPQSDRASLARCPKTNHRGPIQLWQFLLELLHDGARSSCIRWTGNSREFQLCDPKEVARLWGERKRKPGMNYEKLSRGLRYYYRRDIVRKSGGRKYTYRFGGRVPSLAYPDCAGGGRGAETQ
As to conditions: protein: recombinant; tags: N-terminal GST; dsDNA, one strand shown. The essentials: as §1

In the next assay the target is CRX (Homo sapiens, UniProt O43186 1-299). As to conditions: protein: recombinant; tags: N-terminal GST; dsDNA, one strand shown. The essentials: as §1
CRX, sequence (O43186 whole entry): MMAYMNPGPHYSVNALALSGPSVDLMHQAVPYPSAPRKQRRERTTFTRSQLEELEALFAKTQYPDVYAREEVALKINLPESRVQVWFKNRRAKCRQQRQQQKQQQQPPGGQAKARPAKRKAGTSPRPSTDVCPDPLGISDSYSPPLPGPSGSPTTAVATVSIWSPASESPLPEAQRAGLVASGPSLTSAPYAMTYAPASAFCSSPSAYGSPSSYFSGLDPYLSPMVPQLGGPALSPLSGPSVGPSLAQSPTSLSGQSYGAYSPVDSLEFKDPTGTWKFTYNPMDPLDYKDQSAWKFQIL
Another assay addresses ETV1 (Homo sapiens, UniProt P50549 1-477). As to conditions: protein: recombinant; tags: N-terminal GST; dsDNA, one strand shown. The essentials: as §1
The target of the next assay is T8, ETV3L (Homo sapiens, UniProt Q6ZN32 1-361).
T8 sequence: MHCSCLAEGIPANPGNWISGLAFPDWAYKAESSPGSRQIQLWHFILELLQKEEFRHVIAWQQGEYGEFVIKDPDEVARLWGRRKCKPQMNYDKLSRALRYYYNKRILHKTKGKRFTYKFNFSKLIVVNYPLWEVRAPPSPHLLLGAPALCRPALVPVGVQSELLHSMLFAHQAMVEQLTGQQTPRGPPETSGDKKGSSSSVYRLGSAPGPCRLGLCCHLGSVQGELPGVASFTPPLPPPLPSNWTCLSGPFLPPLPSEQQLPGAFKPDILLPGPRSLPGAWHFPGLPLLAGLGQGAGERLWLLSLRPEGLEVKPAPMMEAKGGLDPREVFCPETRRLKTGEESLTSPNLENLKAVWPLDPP
As to conditions: protein: recombinant; tags: N-terminal GST; dsDNA, one strand shown. A digest of the protocol: as §1

The next assay deals with T9, ETS2 (Homo sapiens, UniProt P15036 1-469).
T9 sequence: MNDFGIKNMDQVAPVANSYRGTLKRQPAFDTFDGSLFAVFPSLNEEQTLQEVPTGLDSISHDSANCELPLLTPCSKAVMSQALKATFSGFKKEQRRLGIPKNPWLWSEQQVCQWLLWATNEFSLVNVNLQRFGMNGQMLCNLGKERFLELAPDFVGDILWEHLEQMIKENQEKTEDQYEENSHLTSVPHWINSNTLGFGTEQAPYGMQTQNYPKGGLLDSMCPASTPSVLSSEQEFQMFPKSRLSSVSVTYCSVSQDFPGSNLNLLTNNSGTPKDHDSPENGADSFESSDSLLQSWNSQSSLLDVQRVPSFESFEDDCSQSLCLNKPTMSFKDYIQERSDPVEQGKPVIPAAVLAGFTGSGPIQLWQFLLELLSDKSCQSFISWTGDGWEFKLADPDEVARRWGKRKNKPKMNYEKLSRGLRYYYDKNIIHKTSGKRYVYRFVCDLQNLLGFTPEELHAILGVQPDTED
The note with it: protein: recombinant; tags: N-terminal GST; dsDNA, one strand shown. The essentials:
as §1

For another assay, the target named is T10, ETV7 (Homo sapiens, UniProt Q9Y603 1-341).
T10 sequence: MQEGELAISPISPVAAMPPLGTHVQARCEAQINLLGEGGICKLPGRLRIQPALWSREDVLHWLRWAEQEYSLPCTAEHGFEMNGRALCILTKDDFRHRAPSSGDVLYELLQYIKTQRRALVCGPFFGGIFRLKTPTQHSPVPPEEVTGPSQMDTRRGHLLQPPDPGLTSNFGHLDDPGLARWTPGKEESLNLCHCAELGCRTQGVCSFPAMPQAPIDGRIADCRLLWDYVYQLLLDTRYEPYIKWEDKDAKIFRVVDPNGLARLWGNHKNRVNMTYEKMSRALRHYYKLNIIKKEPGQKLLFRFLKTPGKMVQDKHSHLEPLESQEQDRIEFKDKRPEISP
The note with it: protein: recombinant; tags: N-terminal GST; dsDNA, one strand shown. A digest of the protocol: as §1

Another assay deals with T11, ELF5 (Homo sapiens, UniProt Q9UKW6-2 1-255).
T11 sequence: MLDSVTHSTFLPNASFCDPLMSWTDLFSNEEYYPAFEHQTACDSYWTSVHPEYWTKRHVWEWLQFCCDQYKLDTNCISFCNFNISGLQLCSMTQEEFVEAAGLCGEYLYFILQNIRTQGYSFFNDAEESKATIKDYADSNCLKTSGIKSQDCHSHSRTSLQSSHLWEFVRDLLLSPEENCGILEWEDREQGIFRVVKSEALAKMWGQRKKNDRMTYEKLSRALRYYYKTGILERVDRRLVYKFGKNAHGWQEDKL
As to conditions: protein: recombinant; tags: N-terminal GST; dsDNA, one strand shown. A digest of the protocol: as §1

A further assay concerns the target T12, ETV3 (Homo sapiens, UniProt P41162-2 1-143).
T12 sequence: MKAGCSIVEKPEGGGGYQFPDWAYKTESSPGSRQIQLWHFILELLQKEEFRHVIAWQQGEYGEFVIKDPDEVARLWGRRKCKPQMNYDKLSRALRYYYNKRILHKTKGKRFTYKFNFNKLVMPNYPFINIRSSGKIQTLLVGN
The note with it: protein: recombinant; tags: N-terminal GST; dsDNA, one strand shown. The essentials:
as §1

ELF4, sequence (Q99607 whole entry): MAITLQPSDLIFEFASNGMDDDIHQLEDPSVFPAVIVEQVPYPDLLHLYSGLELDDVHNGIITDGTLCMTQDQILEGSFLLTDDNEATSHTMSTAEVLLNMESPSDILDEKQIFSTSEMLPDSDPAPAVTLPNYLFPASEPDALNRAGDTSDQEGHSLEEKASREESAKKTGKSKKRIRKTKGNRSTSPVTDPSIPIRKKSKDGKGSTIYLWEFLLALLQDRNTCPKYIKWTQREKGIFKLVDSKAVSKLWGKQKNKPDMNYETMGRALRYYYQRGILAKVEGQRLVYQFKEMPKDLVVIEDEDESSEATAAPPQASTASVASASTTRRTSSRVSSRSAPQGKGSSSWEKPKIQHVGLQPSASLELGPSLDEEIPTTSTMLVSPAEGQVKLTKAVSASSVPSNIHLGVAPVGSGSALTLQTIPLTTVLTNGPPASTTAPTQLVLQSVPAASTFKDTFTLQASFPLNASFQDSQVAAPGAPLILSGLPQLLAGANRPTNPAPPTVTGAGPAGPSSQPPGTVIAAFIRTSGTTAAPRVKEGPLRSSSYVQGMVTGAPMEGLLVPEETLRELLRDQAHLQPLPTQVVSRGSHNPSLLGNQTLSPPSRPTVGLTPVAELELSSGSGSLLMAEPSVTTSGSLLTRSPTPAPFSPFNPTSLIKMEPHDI
ETV1, sequence (P50549 whole entry): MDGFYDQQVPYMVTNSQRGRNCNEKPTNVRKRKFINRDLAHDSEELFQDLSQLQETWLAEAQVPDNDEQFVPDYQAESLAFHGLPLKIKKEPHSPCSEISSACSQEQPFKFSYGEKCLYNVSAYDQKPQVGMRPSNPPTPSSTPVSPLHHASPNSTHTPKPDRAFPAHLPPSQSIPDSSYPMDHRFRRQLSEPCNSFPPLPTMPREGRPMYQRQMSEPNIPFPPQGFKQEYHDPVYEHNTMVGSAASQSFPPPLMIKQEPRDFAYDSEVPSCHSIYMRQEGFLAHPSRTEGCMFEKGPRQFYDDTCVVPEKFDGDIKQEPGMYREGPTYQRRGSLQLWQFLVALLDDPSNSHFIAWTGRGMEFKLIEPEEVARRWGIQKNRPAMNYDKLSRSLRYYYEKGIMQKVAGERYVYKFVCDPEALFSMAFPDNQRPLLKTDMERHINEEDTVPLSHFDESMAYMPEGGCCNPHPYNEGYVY

Take ACGAGA: the binding signal in the assay with HSF1 was 1.14 fold enrichment (6-mer frequency, TF over GST control).
In the case of TGATAA, the binding signal in the assay with ELK1 is 1.04 fold enrichment (6-mer frequency, TF over GST control); in the assay with GABPA, 1.03 fold enrichment (6-mer frequency, TF over GST control); with ELF1, 1 fold enrichment (6-mer frequency, TF over GST control); in the assay with EHF, 1.07 fold enrichment (6-mer frequency, TF over GST control); in the assay with SPI1 it was 1.05 fold enrichment (6-mer frequency, TF over GST control); with SPIB, 1.05 fold enrichment (6-mer frequency, TF over GST control). The binding signal was 1.09 fold enrichment (6-mer frequency, TF over GST control) with ELK3; 1.2 fold enrichment (6-mer frequency, TF over GST control) in the assay with HSF1; 1.04 fold enrichment (6-mer frequency, TF over GST control) with SPIC; 1.07 fold enrichment (6-mer frequency, TF over GST control) with ELF4; 1.06 fold enrichment (6-mer frequency, TF over GST control) with ELK4; 1.02 fold enrichment (6-mer frequency, TF over GST control) in the assay with ETV2. The binding signal in the assay with CRX is 1.52 fold enrichment (6-mer frequency, TF over GST control); with ETV1, 1.07 fold enrichment (6-mer frequency, TF over GST control); with ETV3L, 1.06 fold enrichment (6-mer frequency, TF over GST control); with ETS2 it was 1.01 fold enrichment (6-mer frequency, TF over GST control); in the assay with ETV7, 1.08 fold enrichment (6-mer frequency, TF over GST control); with ELF5 it was 1.02 fold enrichment (6-mer frequency, TF over GST control). Besides, the binding signal in the assay with ETV3 was 1.05 fold enrichment (6-mer frequency, TF over GST control).

The record behind these values is PMC7862700, “An all-to-all approach to the identification of sequence-specific readers for epigenetic DNA modifications on cytosine”.
